Source: PubChem
Hits are enriched below; roughly 9% of the tested compounds scored in any of these assays.
KinaseGlo FLuc = Kinase-Glo luciferase inhibition (counter-screen). Q27757. Kinase-Glo luciferase, ATP luminescence, 8 min. Potency, µM (doses to about 38.3 µM), without a hit: at the highest dose activity change, negative = inhibition, usual class: inhibitors. 200,000 tested, 0.28% active. AID 1379; also: nearly all actives have a fitted effect of over 60% in size
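Light output from Kinase-Glo luciferase with luciferin and 10 uM ATP in 50 mM imidazole pH 7.2, KCl, MgCl2, Tween 20, BSA; compound pin-delivered, 8-min ambient incubation, then luminescence read.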
HPGD block = HPGD (human) dehydrogenase inhibition | P15428 | purified HPGD, NADH fluorescence kinetic, PGE2 substrate | Potency, µM, for the others: at the top dose activity change, negative = inhibition, hits mostly inhibitors | 150,000 tested, 4.3% active | AID 894; active = well fitted inhibition curve with a large enough effect, not every such curve was filed as active; inconclusive = small, poorly fitted or top-dose-only effect, or another doubt; inactive = no such curve, though single readings can be large or run the other way
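NADH formation kinetics: reaction with 30 uM PGE2 and 1 mM NAD+ (final), 20 nM enzyme, Tris-HCl pH 8 with Tween 20, after 15 min compound preincubation at room temperature. Fluorescence change, last versus first of five reads.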
IMPase Li inh = membrane-permeable IMPase blocker, potentiated with lithium | CHO-M1 cells, IP1 TR-FRET (IP-One), carbachol + lithium | Potency, µM (series often up to 59.4 µM), without a hit: at the top dose activity, negative = IMPase inhibition, usual class: inhibitors | 210,000 tested, 0.35% active;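 also: IP1 builds up when IMPase is blocked and the TR-FRET signal falls; plate controls were basal vehicle for no effect and high inhibitor control for full effect; nearly all actives have a fitted effect of over 50% in size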
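Concentration–response in CHO-M1 cells, lithium-potentiated; 30 min at 37C. IP1 detected by competitive TR-FRET after 10 min lysis at RT. Hill-fitted AC50.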
ALDH1A1 block = ALDH1A1 (human) enzyme inhibition; P00352; Purified ALDH1A1, NADH fluorescence, propionaldehyde substrate; Potency, µM (titrated, usually from 75.3 µM), for inactives: at the top dose activity, negative = inhibition, actives largely listed as inhibitors; 220,000 tested, 7.3% active; active = well fitted inhibition curve with a large enough effect, not every such curve was filed as active; inconclusive = small, poorly fitted or top-dose-only effect, or another doubt; inactive = no such curve, though single readings can be large or run the other way;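 also: plate controls were no enzyme wells and a reference inhibitor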
Target sequence (P00352 whole entry, looked up): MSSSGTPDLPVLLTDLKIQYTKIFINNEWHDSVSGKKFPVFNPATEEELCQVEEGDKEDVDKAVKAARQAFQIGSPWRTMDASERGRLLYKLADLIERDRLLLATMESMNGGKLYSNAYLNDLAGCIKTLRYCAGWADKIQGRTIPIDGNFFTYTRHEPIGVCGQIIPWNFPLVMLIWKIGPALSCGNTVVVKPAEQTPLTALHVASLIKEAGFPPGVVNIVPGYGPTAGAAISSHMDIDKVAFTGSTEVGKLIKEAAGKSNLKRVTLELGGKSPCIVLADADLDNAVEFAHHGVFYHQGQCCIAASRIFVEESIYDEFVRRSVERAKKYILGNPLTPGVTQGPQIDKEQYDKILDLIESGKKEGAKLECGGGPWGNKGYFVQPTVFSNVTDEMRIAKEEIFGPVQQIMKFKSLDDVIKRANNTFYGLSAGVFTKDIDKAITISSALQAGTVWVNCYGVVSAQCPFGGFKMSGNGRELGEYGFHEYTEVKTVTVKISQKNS
Lamin A splicing = changes lamin A minigene splicing in HeLa cells; HeLa LMNA splicing GFP/RFP minigene ratio, 48 h; Potency, µM (top dose mostly 46.1 µM), inactives show top-dose ratio change, negative = inhibition, most hits filed as inhibitors; 200,000 tested, 0.01% active; active = well fitted inhibition curve with a large enough effect in the signal ratio, with a control signal flat, not every such curve was filed as active; inconclusive = small, poorly fitted or top-dose-only effect, or effect the other way, or a change in a side signal; the % refers to the signal ratio
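S3 HeLa stable clones carrying a lamin A-EGFP splicing minigene plus DsRed2 were seeded at 600 cells/well in Opti-MEM with 2% FBS, pin-dosed and incubated 48 h at 37°C. Acumen cytometry (488 nm) gave the GFP/RFP total-intensity ratio.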
Starred values were filed as active, the others as inactive; ? = inconclusive; . = no result given; ! = not active in a repeat; [ ] = dose if it differs, or a comment. Unless noted, calls follow the shape of the dose curve; as a rule, active = well fitted curve in the direction sought with a large enough effect; inconclusive = small, poorly fitted or top-dose-only effect, or another doubt; inactive = no such curve, though single readings can be large; an effect the other way counts as inactive or inconclusive. Unless noted, % is scaled to controls: 0 for no effect and ±100 for the full control effect; potency is read from the fitted curve at half-maximal effect.

SMILES | KinaseGlo FLuc | HPGD block | IMPase Li inh | ALDH1A1 block | Lamin A splicing
Cn1c(=O)c2c(nc(N/N=C/c3c(O)n(-c4ccccc4)c(=S)[nH]c3=O)n2C)n(C)c1=O | -2% | -22% | 25% | 8.9µM* | -10%
O[C@H](CN1CC1)[C@@H](O)CN1CC1 | -5%[7.66 µM] | -1% | 2% | 8%[13.5 µM] | .
Cc1ncc([N+](=O)[O-])n1CCN=[N+]=[N-] | -6%[7.66 µM] | -1% | -9% | 9%[13.5 µM] | .
Cc1cc(OCc2ccc([N+](=O)[O-])cc2)c2c3c(c(=O)oc2c1)CCCC3 | -2% | ? | 9%[38.3 µM] | 28µM* | 1%
O=c1c2ccccc2nc(/C=C/c2ccc(O)cc2)n1-c1ccccc1O | . | . | . | -12% | .
Cc1cc(OC(=O)c2ccco2)c2c3c(c(=O)oc2c1)CCC3 | . | . | . | 10µM* | ?
CC(C)c1ccc(N2C(=O)NC(=O)/C(=C/C=C/c3ccco3)C2=O)cc1 | 12% | 3.2µM* | 13% | -9% | 12%
O=c1cc(-c2ccc(O)c(O)c2)oc2cc(O)cc(O)c12 | 2% | 11µM*! | 24% | 20µM* | ?
CNNC | -3% | ? | -1% | ? | -9%
Cc1cc(C=O)c(C)n1C1CCCCC1 | 1% | -7% | 30%[38.3 µM] | 22µM* | -2%
C=CCN1C[C@H](C)N([C@@H](c2ccccc2)c2ccc(C(=O)N(CC)CC)cc2)C[C@H]1C | -1% | ? | 19% | 2% | .
O=Cc1cn(Cc2ccccc2[N+](=O)[O-])c2ccccc12 | -2% | -12% | 13% | 1.3µM* | ?
CCN(CC)C(=O)c1ccc(NC(=O)CSc2nnnn2-c2cc(OC)ccc2OC)cc1 | -2% | 8.9µM* | 20%[38.3 µM] | 8.9µM* | -12%
COP(=S)(OC)Oc1ccc([N+](=O)[O-])cc1 | -2% | -6% | 6% | 20µM* | ?
CC(C)NC(=O)N1CCCC2(CCN(C(=O)Oc3ccccc3)CC2)C1 | -4% | -14% | 9% | 3% | .
C=CC(=O)OCCN(C)C | . | -4% | 8% | -2% | .
CNC(=O)CSP(=S)(OC)OC | -6% | -8% | -4% | ? | 10%
Cn1cccc1/C=C1/C(=O)NC(=O)N(Cc2ccccc2)C1=O | 1% | -21% | 2% | ? | -11%
CCCCn1c(=O)c(C=Nc2ccc(Cl)cc2)c(O)n(Cc2ccco2)c1=O | -4% | ? | 17% | ? | 3%
C=CCN(c1ccc(C(=O)N(CC)CC)cc1)S(C)(=O)=O | 0% | -22% | 2% | -3% | -8%
O=C(/C=C/c1ccccc1)C1C(=O)c2ccccc2C1=O | -13% | -13% | 2% | 8% | ?
CCOP(=S)(OCC)SCn1c(=O)oc2cc(Cl)ccc21 | 0% | ? | 28% | 3% | ?
CCCBr | . | -3% | -1% | 5% | .
CN(C)CCCc1cccnc1 | -4%[7.66 µM] | -7% | 3% | 2%[13.5 µM] | .
Cc1cccc(N2C(=O)/C(=C/c3ccc(N4CCN(C)CC4)o3)C(=O)NC2=S)c1C | -13% | -37% | 3% | 14µM* | 8%
COc1cc(C2SCC(=O)Nc3c2c(C)nn3-c2ccccc2)cc(OC)c1OC (stereo unspecified) | -3% | -18% | 19%[38.3 µM] | 2% | -10%
NC(=NCCc1ccc(I)cc1)SCCCc1cnc[nH]1 | 0% | -7% | 14% | -2% | .
O=C1NC(=O)C(C(CC(=O)c2ccccc2)c2ccccc2)C(=O)N1 (stereo unspecified) | -2% | . | 5% | 0.1µM* | 19%[46 µM]
O=C1C2CC=CCC2C(=O)N1SC(Cl)(Cl)Cl (stereo unspecified) | . | 7.1µM* | 24% | 0.4µM* | ?
O=c1c2ccccc2nc(/C=C/c2cccnc2)n1Cc1ccccc1 | -1% | . | 17% | 5µM* | .
